Laboratory results as given in paper PMC11006913.

Tests used:
Assay in all cases: PBM; 200 nM protein, PBS
Details in all cases: dsDNA, one strand shown
HESX1 [1] = biological target: HESX1 (Homo sapiens, UniProt Q9UBX0 95-180, R165K)
HESX1 [2] = biological target: HESX1 (Homo sapiens, UniProt Q9UBX0 95-180)
HESX1 [3] = biological target: HESX1 (Homo sapiens, UniProt Q9UBX0 95-180, R109Q)
VAX1 [4] = biological target: VAX1 (Homo sapiens, UniProt Q5SQQ9 86-172)
HESX1 [5] = biological target: HESX1 (Homo sapiens, UniProt Q9UBX0 95-180, P111T)
HESX1 [6] = biological target: HESX1 (Homo sapiens, UniProt Q9UBX0 95-180, F115L)
VAX1 [7] = biological target: VAX1 (Homo sapiens, UniProt Q5SQQ9 86-172, T142I)
VAX1 [8] = biological target: VAX1 (Homo sapiens, UniProt Q5SQQ9 86-172, K157R)
ALX3 [9] = biological target: ALX3 (Homo sapiens, UniProt O95076 139-225, N203Q)
ALX3 [10] = biological target: ALX3 (Homo sapiens, UniProt O95076 139-225)
ALX3 [11] = biological target: ALX3 (Homo sapiens, UniProt O95076 139-225, L168Q)
ALX3 [12] = biological target: ALX3 (Homo sapiens, UniProt O95076 139-225, L168V)
ALX3 [13] = biological target: ALX3 (Homo sapiens, UniProt O95076 139-225, N203S)
PROP1 [14] = biological target: PROP1 (Homo sapiens, UniProt O75360 56-141)
PROP1 [15] = biological target: PROP1 (Homo sapiens, UniProt O75360 56-141, R99H)
PROP1 [16] = biological target: PROP1 (Homo sapiens, UniProt O75360 56-141, F88S)
PROP1 (Homo sapiens, UniProt O75360 56-141, F88S), sequence (O75360 56-141 F88S): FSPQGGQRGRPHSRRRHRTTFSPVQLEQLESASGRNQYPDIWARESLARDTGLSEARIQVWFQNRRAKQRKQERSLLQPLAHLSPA

HESX1 (Homo sapiens, UniProt Q9UBX0 95-180, P111T), sequence (Q9UBX0 95-180 P111T): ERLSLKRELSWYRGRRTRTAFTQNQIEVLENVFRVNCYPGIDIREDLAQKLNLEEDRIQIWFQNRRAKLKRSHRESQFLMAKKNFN
HESX1 (Homo sapiens, UniProt Q9UBX0 95-180, R165K), sequence (Q9UBX0 95-180 R165K): as the sequence (Q9UBX0 95-180 P111T) above, with T17P, R71K counted along it
HESX1 (Homo sapiens, UniProt Q9UBX0 95-180), sequence (Q9UBX0 95-180): as the sequence (Q9UBX0 95-180 P111T) above, with T17P counted along it
HESX1 (Homo sapiens, UniProt Q9UBX0 95-180, F115L), sequence (Q9UBX0 95-180 F115L): as the sequence (Q9UBX0 95-180 P111T) above, with T17P, F21L counted along it
HESX1 (Homo sapiens, UniProt Q9UBX0 95-180, R109Q), sequence (Q9UBX0 95-180 R109Q): as the sequence (Q9UBX0 95-180 P111T) above, with R15Q, T17P counted along it
VAX1 (Homo sapiens, UniProt Q5SQQ9 86-172, K157R), sequence (Q5SQQ9 86-172 K157R): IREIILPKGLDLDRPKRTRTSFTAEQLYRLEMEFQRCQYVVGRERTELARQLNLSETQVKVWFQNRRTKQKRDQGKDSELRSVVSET
PROP1 (Homo sapiens, UniProt O75360 56-141, R99H), sequence (O75360 56-141 R99H): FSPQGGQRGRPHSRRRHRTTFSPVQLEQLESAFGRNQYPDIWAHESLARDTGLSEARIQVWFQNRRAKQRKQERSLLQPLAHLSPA
PROP1 (Homo sapiens, UniProt O75360 56-141), sequence (O75360 56-141): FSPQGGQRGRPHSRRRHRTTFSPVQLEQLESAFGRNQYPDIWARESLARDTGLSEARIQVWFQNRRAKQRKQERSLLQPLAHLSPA
VAX1 (Homo sapiens, UniProt Q5SQQ9 86-172), sequence (Q5SQQ9 86-172): as the sequence (Q5SQQ9 86-172 K157R) above, with R72K counted along it
VAX1 (Homo sapiens, UniProt Q5SQQ9 86-172, T142I), sequence (Q5SQQ9 86-172 T142I): as the sequence (Q5SQQ9 86-172 K157R) above, with T57I, R72K counted along it
ALX3 (Homo sapiens, UniProt O95076 139-225, N203Q), sequence (O95076 139-225 N203Q): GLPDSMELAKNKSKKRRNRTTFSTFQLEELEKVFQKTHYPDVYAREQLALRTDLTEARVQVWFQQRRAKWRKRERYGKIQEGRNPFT
ALX3 (Homo sapiens, UniProt O95076 139-225, N203S), sequence (O95076 139-225 N203S): as the sequence (O95076 139-225 N203Q) above, with Q65S counted along it
ALX3 (Homo sapiens, UniProt O95076 139-225), sequence (O95076 139-225): as the sequence (O95076 139-225 N203Q) above, with Q65N counted along it
ALX3 (Homo sapiens, UniProt O95076 139-225, L168V), sequence (O95076 139-225 L168V): as the sequence (O95076 139-225 N203Q) above, with L30V, Q65N counted along it
ALX3 (Homo sapiens, UniProt O95076 139-225, L168Q), sequence (O95076 139-225 L168Q): as the sequence (O95076 139-225 N203Q) above, with L30Q, Q65N counted along it

With ACAGCGCG the binding signal (HESX1 [1]) was 6.46 upbm affinity estimate (log intensity, higher = more binding, comparable within an allelic series), the binding signal (HESX1 [2]) was 6.41 upbm affinity estimate (log intensity, higher = more binding, comparable within an allelic series) and the binding signal (HESX1 [3]) was 6.49 upbm affinity estimate (log intensity, higher = more binding, comparable within an allelic series). For the same sequence, the binding signal (VAX1 [4]) was 7.27 upbm affinity estimate (log intensity, higher = more binding, comparable within an allelic series), the binding signal (HESX1 [5]) was 6.48 upbm affinity estimate (log intensity, higher = more binding, comparable within an allelic series) and the binding signal (HESX1 [6]) was 6.44 upbm affinity estimate (log intensity, higher = more binding, comparable within an allelic series). For the same sequence, the binding signal (VAX1 [7]) was 7.28 upbm affinity estimate (log intensity, higher = more binding, comparable within an allelic series) and the binding signal (VAX1 [8]) was 7.22 upbm affinity estimate (log intensity, higher = more binding, comparable within an allelic series).

For ACTTTATA, the binding signal (HESX1 [1]) was 7.59 upbm affinity estimate (log intensity, higher = more binding, comparable within an allelic series), the binding signal (HESX1 [2]) was 7.66 upbm affinity estimate (log intensity, higher = more binding, comparable within an allelic series) and the binding signal (HESX1 [3]) was 7.19 upbm affinity estimate (log intensity, higher = more binding, comparable within an allelic series). The binding signal (HESX1 [5]) was 7.41 upbm affinity estimate (log intensity, higher = more binding, comparable within an allelic series) and the binding signal (HESX1 [6]) was 7.31 upbm affinity estimate (log intensity, higher = more binding, comparable within an allelic series).

CCACTGCG was tested, and the binding signal (HESX1 [1]) was 6.48 upbm affinity estimate (log intensity, higher = more binding, comparable within an allelic series), the binding signal (HESX1 [2]) was 6.49 upbm affinity estimate (log intensity, higher = more binding, comparable within an allelic series) and the binding signal (HESX1 [3]) was 6.5 upbm affinity estimate (log intensity, higher = more binding, comparable within an allelic series). The binding signal (HESX1 [5]) was 6.5 upbm affinity estimate (log intensity, higher = more binding, comparable within an allelic series) and the binding signal (HESX1 [6]) was 6.42 upbm affinity estimate (log intensity, higher = more binding, comparable within an allelic series).

CGGCACGC was tested, and the binding signal (HESX1 [1]) was 6.6 upbm affinity estimate (log intensity, higher = more binding, comparable within an allelic series), the binding signal (HESX1 [2]) was 6.41 upbm affinity estimate (log intensity, higher = more binding, comparable within an allelic series) and the binding signal (HESX1 [3]) was 6.57 upbm affinity estimate (log intensity, higher = more binding, comparable within an allelic series). For the same sequence, the binding signal (HESX1 [5]) was 6.5 upbm affinity estimate (log intensity, higher = more binding, comparable within an allelic series) and the binding signal (HESX1 [6]) was 6.53 upbm affinity estimate (log intensity, higher = more binding, comparable within an allelic series).

CGCCCAAG was tested, and the binding signal (HESX1 [1]) was 6.57 upbm affinity estimate (log intensity, higher = more binding, comparable within an allelic series), the binding signal (HESX1 [2]) was 6.59 upbm affinity estimate (log intensity, higher = more binding, comparable within an allelic series) and the binding signal (ALX3 [9]) was 7.75 upbm affinity estimate (log intensity, higher = more binding, comparable within an allelic series). For the same sequence, the binding signal (ALX3 [10]) was 7.67 upbm affinity estimate (log intensity, higher = more binding, comparable within an allelic series), the binding signal (HESX1 [3]) was 6.54 upbm affinity estimate (log intensity, higher = more binding, comparable within an allelic series) and the binding signal (ALX3 [11]) was 7.8 upbm affinity estimate (log intensity, higher = more binding, comparable within an allelic series). For the same sequence, the binding signal (HESX1 [5]) was 6.5 upbm affinity estimate (log intensity, higher = more binding, comparable within an allelic series), the binding signal (ALX3 [12]) was 7.74 upbm affinity estimate (log intensity, higher = more binding, comparable within an allelic series) and the binding signal (HESX1 [6]) was 6.55 upbm affinity estimate (log intensity, higher = more binding, comparable within an allelic series). The binding signal (ALX3 [13]) was 7.78 upbm affinity estimate (log intensity, higher = more binding, comparable within an allelic series).

CACGGCGC was tested, and the binding signal (HESX1 [1]) was 6.6 upbm affinity estimate (log intensity, higher = more binding, comparable within an allelic series), the binding signal (HESX1 [2]) was 6.29 upbm affinity estimate (log intensity, higher = more binding, comparable within an allelic series) and the binding signal (HESX1 [3]) was 6.5 upbm affinity estimate (log intensity, higher = more binding, comparable within an allelic series). The binding signal (VAX1 [4]) was 7.16 upbm affinity estimate (log intensity, higher = more binding, comparable within an allelic series), the binding signal (HESX1 [5]) was 6.54 upbm affinity estimate (log intensity, higher = more binding, comparable within an allelic series) and the binding signal (HESX1 [6]) was 6.57 upbm affinity estimate (log intensity, higher = more binding, comparable within an allelic series). The binding signal (VAX1 [7]) was 7.21 upbm affinity estimate (log intensity, higher = more binding, comparable within an allelic series) and the binding signal (VAX1 [8]) was 7.23 upbm affinity estimate (log intensity, higher = more binding, comparable within an allelic series).

For AGATTGGG, the binding signal (HESX1 [1]) was 7.4 upbm affinity estimate (log intensity, higher = more binding, comparable within an allelic series), the binding signal (HESX1 [2]) was 7.61 upbm affinity estimate (log intensity, higher = more binding, comparable within an allelic series) and the binding signal (HESX1 [3]) was 7.3 upbm affinity estimate (log intensity, higher = more binding, comparable within an allelic series). The binding signal (HESX1 [5]) was 7.23 upbm affinity estimate (log intensity, higher = more binding, comparable within an allelic series).

In the case of GCCTGGCC, the binding signal (HESX1 [1]) was 6.59 upbm affinity estimate (log intensity, higher = more binding, comparable within an allelic series), the binding signal (HESX1 [2]) was 6.61 upbm affinity estimate (log intensity, higher = more binding, comparable within an allelic series) and the binding signal (HESX1 [3]) was 6.46 upbm affinity estimate (log intensity, higher = more binding, comparable within an allelic series). For the same sequence, the binding signal (HESX1 [5]) was 6.51 upbm affinity estimate (log intensity, higher = more binding, comparable within an allelic series) and the binding signal (HESX1 [6]) was 6.6 upbm affinity estimate (log intensity, higher = more binding, comparable within an allelic series).

With CCGGCCGA the binding signal (HESX1 [1]) was 6.49 upbm affinity estimate (log intensity, higher = more binding, comparable within an allelic series), the binding signal (HESX1 [2]) was 6.45 upbm affinity estimate (log intensity, higher = more binding, comparable within an allelic series) and the binding signal (PROP1 [14]) was 6.73 upbm affinity estimate (log intensity, higher = more binding, comparable within an allelic series). The binding signal (HESX1 [3]) was 6.51 upbm affinity estimate (log intensity, higher = more binding, comparable within an allelic series), the binding signal (PROP1 [15]) was 6.72 upbm affinity estimate (log intensity, higher = more binding, comparable within an allelic series) and the binding signal (HESX1 [5]) was 6.49 upbm affinity estimate (log intensity, higher = more binding, comparable within an allelic series). For the same sequence, the binding signal (PROP1 [16]) was 6.59 upbm affinity estimate (log intensity, higher = more binding, comparable within an allelic series) and the binding signal (HESX1 [6]) was 6.54 upbm affinity estimate (log intensity, higher = more binding, comparable within an allelic series).

With GACGGCGA the binding signal (HESX1 [1]) was 6.46 upbm affinity estimate (log intensity, higher = more binding, comparable within an allelic series), the binding signal (HESX1 [2]) was 6.46 upbm affinity estimate (log intensity, higher = more binding, comparable within an allelic series) and the binding signal (HESX1 [3]) was 6.44 upbm affinity estimate (log intensity, higher = more binding, comparable within an allelic series). The binding signal (HESX1 [5]) was 6.52 upbm affinity estimate (log intensity, higher = more binding, comparable within an allelic series) and the binding signal (HESX1 [6]) was 6.44 upbm affinity estimate (log intensity, higher = more binding, comparable within an allelic series).

With CAAGCCGC the binding signal (HESX1 [1]) was 6.58 upbm affinity estimate (log intensity, higher = more binding, comparable within an allelic series), the binding signal (HESX1 [2]) was 6.44 upbm affinity estimate (log intensity, higher = more binding, comparable within an allelic series) and the binding signal (PROP1 [14]) was 6.56 upbm affinity estimate (log intensity, higher = more binding, comparable within an allelic series). The binding signal (HESX1 [3]) was 6.54 upbm affinity estimate (log intensity, higher = more binding, comparable within an allelic series), the binding signal (PROP1 [15]) was 6.8 upbm affinity estimate (log intensity, higher = more binding, comparable within an allelic series) and the binding signal (HESX1 [5]) was 6.58 upbm affinity estimate (log intensity, higher = more binding, comparable within an allelic series). The binding signal (PROP1 [16]) was 6.57 upbm affinity estimate (log intensity, higher = more binding, comparable within an allelic series) and the binding signal (HESX1 [6]) was 6.56 upbm affinity estimate (log intensity, higher = more binding, comparable within an allelic series).
